According to PubChem BioAssay (NCI):
The panel holds about 83,000 compounds, 20% with a hit somewhere; the sample as a whole holds those more often.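 96-well plates, one dose, 48 hours. Percent growth reported; active if below 10.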 A number with no mark means an inactive call. Calls of active or inactive are those of the source.

These compounds were tested on MDA-MB-468 breast (assay: NCI-60 one-dose screen, 48 h (100 = growth as untreated, 0 = no growth, -100 = all killed)). Settings: 10 µM unless noted.

Compared with `CCN(CC)CCNc1ccc([N+](=O)[O-])c2sc3cc(Cl)ccc3c(=O)c12`, `Nc1cc2c(cc1Cl)-c1ccc([N+](=O)[O-])cc1/C2=N\O` is lower in growth: 92.6% for the first, 77.7% for the second.

Going from `Cc1cccc(N=Nc2cccc(C)c2)c1` to `CC(=O)Oc1ccccc1C(=O)/C=C/c1cccc([N+](=O)[O-])c1`, the growth falls from 108% to 61.2%.

Going from `COc1cc(C2CC(c3ccc(C)cc3)=NN2C(C)=O)ccc1Oc1ccnc2cc(Cl)ccc12` (stereo not given) to `COc1ccc(-c2cc(C(=O)N3N=C(c4ccc(N)cc4)CC3c3ccc(Cl)cc3)c3cc(OC)ccc3n2)cc1` (stereo not given), the growth rises from 78.6% to 95.8%.

Going from `Oc1ccc(/C=C/c2ccccc2)cc1` to `O=C(Oc1ccccc1)c1ccccc1Cl`, the growth rises from 81.3% to 102%.

Going from `CCOc1ccc(-c2cnnn2-c2nonc2-n2cccc2)cc1` to `Clc1ccc(-c2cnc3nonc3n2)s1`, the growth rises from 10.6% to 49.6%.

First: COc1ccc(C(=O)/C=C/c2ccc(/C=C/c3cc(OC)c(OC)c(OC)c3)cc2)cc1
Second: COc1ccc(Oc2nc(Nc3ccc(N4CCCCC4)nc3)ncc2NC(=O)c2cc(OC)cc(OC)c2)cc1
The growth of the first is higher: 51.9% for the first, 23.4% for the second.

First: CCOC(=O)CN1/C(=N/c2sc3c(c2C(=O)OCC)CCN(C(=O)OCC)C3)SC(=O)/C1=C\C(=O)OC
Second: CCCN1C(=O)/C(=c2\sc3n(c2=O)NC2C(N=3)N(CC)C(=O)N2CC)c2ccccc21 (stereo not given)
The growth of the first is higher: 79.6% for the first, 14.6% for the second.

Compared with `c1ccc(C(Nc2ccccn2)(c2ccccc2)c2ccccc2)cc1`, `Cc1cccc(CN(Nc2ccccc2)c2ccccc2)n1` is higher in growth: 52.7% for the first, 94.9% for the second.

First: CCCCCCCCOC(=O)c1ccc(O)c(OC)c1
Second: C[C@]12CCC3c4ccc(O)cc4C[C@@H](CCCCCCCCCS(=O)CCCC(F)(F)C(F)(F)F)C3C1CC[C@@H]2O (stereo not given in full)
The growth of the first is higher: 99.2% for the first, 88% for the second.

Compared with `CC(=O)OC[C@H](O)[C@@]1(O)CC[C@H]2[C@@H]3CCC4=CC(=O)CC[C@]4(C)[C@H]3[C@@H](O)C[C@@]21C`, `COC(=O)C1=C(C)C(=O)CC1` is lower in growth: 112% for the first, 110% for the second.

First: COC[C@@H](C)n1c(C2CCOCC2)nc2c1C1C=C(OC)C(c3c(C)noc3C)=CC1N=C2 (stereo not given in full)
Second: COc1ccc(/C(C)=C(\c2ccc(Cl)cc2)c2ccc(OCCN3CCCC3)cc2)cc1
The growth of the first is lower: 32.4% for the first, 57.8% for the second.

Going from `Cc1cc2cc3c(=O)[nH]c(=O)cc-3n(CC(O)C(O)C(O)CO)c2cc1C` (stereo not given) to `CNc1ncc2cc(-c3ccc(-c4ncccc4F)cc3Cl)c(=O)n(CC3OCC(N)CO3)c2n1` (stereo not given), the growth falls from 122% to 34.5%.

First: Nc1ncc(C#Cc2cncc(NC(=O)c3cccc(C(F)(F)F)c3)c2)c2cccnc12
Second: O=C(Nc1nc(-c2ccccc2Cl)cs1)c1cc(-c2ccccc2)nc2ccc(Cl)cc12
The growth of the first is higher: 92.5% for the first, 90.9% for the second.

Going from `O=C(NOCCO)c1ccc2cncn2c1Nc1ccc(I)cc1F` to `Cc1ccc(-n2nc3c(c(C#N)c2=O)CC(c2ccccc2[N+](=O)[O-])C([N+](=O)[O-])=C3O)cc1` (stereo not given), the growth falls from 107% to 94%.

`CSc1ccc(Cl)c(C(=O)Nc2sccc2C(N)=O)c1` was tested, and the growth was -7.28% (active).
With `COc1ccc(-c2oc3cc(O)c(OC)c(O)c3c(=O)c2OC)cc1O` the growth was -26.6% (active).
In the case of `COc1cccc(Cn2c(-c3nonc3NC(C)=O)nc3ccccc32)c1`, the growth is reported as -7.42% (active).
For `O=C(Nc1ccc(Cl)c(C(F)(F)F)c1)Nc1ccc2c(ccn2C(=O)c2cccc(F)c2)c1`, the growth was 9.28% (active).
With `CC(C)(C)c1ccc(C2CC(=O)C3=C(C2)Nc2ccccc2N(C(=O)c2ccccc2Cl)C3c2ccc(F)cc2)cc1` (stereo not given) the growth was -20.1% (active).
In the case of `COc1ccc(CN2c3ccccc3CCc3ccccc32)cc1F`, the growth is reported as 4.48% (active).
In the case of `COc1ccc(OC)c2c1[nH]c(=O)c1c3ccccc3cn21`, the growth is reported as -23.3% (active).
`OCCNc1nc(NCCO)nc(Nc2ccc(C3=NN(c4cc(Cl)cc(Cl)c4)C(c4ccc(Cl)cc4)C3)cc2)n1` (stereo not given) was tested, and the growth was -5.79% (active).
`COc1ccc(-c2nc(C(Cl)Cl)nc3cc(-c4ccccc4)nn23)cc1` was tested, and the growth was -55.8% (active).
With `C[N+](C)(C)c1ccc(CC2c3ccccc3-c3ccccc32)cc1` the growth was -24.1% (active).
For `O=C(CCc1nnc(-c2c(Cl)cccc2Cl)o1)c1nc2ccccc2[nH]1`, the growth was -2.19% (active).

For `COc1ccc(CN2CCc3c(Cl)nc(N)nc3C2=O)c(OC)c1`, the growth was 12% [100 µM].
